Test results as given in PubChem BioAssay AID2685 (National Center for Advancing Translational Sciences (NCATS), 2010).
The whole screen tested about 320,000 compounds, of which about 2,100 (0.66%) were called active. About 53% were inconclusive and are not listed. Calls follow the shape of the dose curve; as a rule, active = well fitted inhibition curve with a large enough effect in the signal ratio, with a control signal flat (not every such curve was filed as active); inconclusive = small, poorly fitted or top-dose-only effect, or effect the other way, or a change in a side signal; inactive = flat fitted curve, though single readings scatter; the % refers to the signal ratio. For the sample, actives were picked, then their nearest neighbours and some compounds at random.

Test: qHTS Assay for Lipid Storage Modulators in Drosophila S3 Cells;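 as to cell number change: cells counted by Cell Tracker Red CMTPX staining in the red channel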; as to lipid storage change, negative = inhibition: % is scaled to controls: 0 for no effect and ±100 for the full control effect
Settings: BODIPY lipid droplet fluorescence, 18-24 h, cells fed with added oleic acid; cell number change: measured here: cell count max response; series mostly up to 46.1 µM; lipid storage change, negative = inhibition: at the top concentration
In short: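 Drosophila S3 cells loaded with oleic acid (400 uM, as added) and compounds at several concentrations; lipid droplets imaged by 488-nm laser-scanning cytometry, 500–530 nm intensity and object ratio to cell channel. Percent activity normalized to 20 uM Triacsin C.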
Potency is read from the fitted curve at half-maximal effect.

Row | SMILES | lipid storage change, negative = inhibition | cell number change | outcome | Potency
1 | O=C(O)c1ccccc1NC(=O)C1CCCO1 (configuration not stated) |  | -12.3% |  | 23.1 µM (active)
2 | Cc1c(OCC(=O)NCC2CCC(C(=O)O)CC2)ccc2c(-c3ccccc3)cc(=O)oc12 (configuration not stated) | 6.37% (inactive) | 0.647% |  | 
3 | CN1CCN(NC(=O)Nc2cc(Cl)cc(Cl)c2)CC1 |  |  |  | 4.61 µM (active)
4 | COc1cc(C(=O)Nc2ccccc2N2CCOCC2)ccc1OCC(=O)N1CCOCC1 | -20.4% (inactive) |  |  | 
5 | CC(Oc1ccc(Br)cc1)C(=O)Nc1ccc(N2CCOCC2)cc1N1CCOCC1 (configuration not stated) |  | -0.694% | inactive | 
6 | CCCCCOC(=O)c1ccccc1C(=O)O | 22.4% (inactive) | 16.1% |  | 
7 | C1=CC2CC1CC2CN1CCN(Cc2ccccc2)CC1 (configuration not stated) |  |  | inactive | 
8 | CCOc1ccccc1CN1CCNC(=O)C1CC(=O)NCCc1ccccn1 (configuration not stated) | -15.3% (inactive) | -15.8% |  | 
9 | Cc1cnc(C(=O)N2CCCC(C(=O)c3cccc(OC(C)C)c3)C2)cn1 (configuration not stated) | 2.98% (inactive) | -12.5% |  | 
10 | CC(C)Sc1nnc(NC(=O)c2ccc3c(c2)OCO3)s1 |  |  | inactive | 
11 | O=C(O)CCCCCCCCCC(=O)c1cccs1 |  | -19.9% | inactive | 
12 | Cc1cc(C(=O)NCc2ccccc2)no1 | -20.2% (inactive) |  |  | 
13 | O=C(CN1C(=O)CSC1=O)Nc1ccc(N2CCOCC2)cc1 |  |  |  | 20.6 µM (active)
14 | CCn1ccnc1CN1CCC(n2nccc2NC(=O)CCc2ccccc2)CC1 | -5.74% (inactive) | -1.05% |  | 
15 | O=C(CN(Cc1ccc(F)cc1)S(=O)(=O)c1ccccc1)N1CCCCC1 | 15.8% (inactive) | -14.4% |  | 
16 | O=C(CNC(=O)c1ccccc1)OCc1cccc(Br)c1 | -23.1% (inactive) | -18.3% |  | 
17 | CCCc1cc(=O)oc2cc(OCC(=O)NCCc3c[nH]c4ccc(OC)cc34)ccc12 |  | -12% |  | 8.2 µM (active)
18 | N#C/C(=C/c1ccc(C(=O)O)cc1)C(=O)Nc1ccccc1 | -13.8% (inactive) |  |  | 
19 | O=C(NC1CCCCCC1)C1CCN(S(=O)(=O)c2ccc(F)cc2)CC1 | 9.96% (inactive) | -1.11% |  | 
20 | COc1nc(N/N=C/c2ccc(-c3cccc([N+](=O)[O-])c3)o2)nc(N2CCOCC2)n1 | 7.42% (inactive) | -9.45% |  | 
21 | O=C(Nc1ccc(S(=O)(=O)N2CCCC2)cc1)c1ccc(CN2CCOCC2)cc1 | -12.9% (inactive) | 0.801% |  | 

Row | SMILES | lipid storage change, negative = inhibition | cell number change | outcome | Potency
22 | COc1ccc(C2=CC(=O)C[C@H](c3ccc(F)cc3)C2)cc1OC | -2.63% (inactive) | -2.7% |  | 
23 | CC1Cc2ccccc2N1C(=O)CNCCCN(C)C (configuration not stated) |  | -0.87% |  | 20.6 µM (active)
24 | COc1cc(OC)c(/C=N/NC(=O)Cn2nc([N+](=O)[O-])cc2C)c(OC)c1 | 8.36% (inactive) |  |  | 
25 | CSc1nc(=S)n(Cc2ccccc2)c(C)c1C(C)=O | 0.545% (inactive) | 2.19% |  | 
26 | CC1Cc2cc(S(=O)(=O)NCc3ccccc3)ccc2N1C(=O)C1CC1 (configuration not stated) | -7.65% (inactive) | -26.2% |  | 
27 | Cc1nc2ccc(NS(=O)(=O)c3ccc(F)cc3F)cc2s1 |  | -1.41% |  | 13 µM (active)
28 | O=C(NC(Cc1ccccc1)C(=O)O)/C(=C/c1ccccc1)NC(=O)c1ccccc1 (configuration not stated) | -12.2% (inactive) | -7.82% |  | 
29 | O=C(NC(Cc1ccccc1)C(=O)O)c1ccco1 (configuration not stated) | 16% (inactive) | 6.62% |  | 
30 | Cc1cc(=O)oc2c(C)c(OC(C)C(=O)N3CC[C@@]4(O)CCCC[C@H]4C3)ccc12 (some centres not stated) |  | -0.971% |  | 0.731 µM (active)
31 | CC(=O)/C=C\c1ccccc1OC(=O)c1cc2ccccc2oc1=O | -11.6% (inactive) | -9.71% |  | 
32 | CNC(=O)N(C1=NCCCCC1)c1ccc(Br)cc1 | -2.09% (inactive) | -6.67% |  | 
33 | COc1ccccc1NS(=O)(=O)c1cccc(C(=O)N2CCN(C/C=C/c3ccccc3)CC2)c1 | -18.7% (inactive) | -3.91% |  | 
34 | Cc1ccc[n+](/C(=C\C(=C=[N-])C#N)C(=O)c2ccc(Cl)cc2)c1 |  | 18.6% | inactive | 
35 | CCC(=O)Nc1nn(C)c2nc3c(C)cccc3cc12 | 1.08% (inactive) | -9.14% |  | 
36 | COc1ccc(N(C(=O)CNC(=O)c2cccs2)C(C(=O)NC2CCCC2)c2cccnc2)cc1 (configuration not stated) | -7.37% (inactive) | 3.7% |  | 
37 | O=C(c1ccc(CS(=O)c2cccc(Cl)c2)o1)N1CCCCCC1 (configuration not stated) |  | -0.885% | inactive | 
38 | O=C(CSc1nnc(-c2ccco2)n1-c1ccccc1)N1CCOCC1 |  |  | inactive | 
39 | COc1ccc(CCC(=O)OCC(=O)Nc2sccc2C(N)=O)cc1 |  | -27.9% |  | 6.51 µM (active)
40 | CC[n+]1c(C)sc2cc(C)ccc21 | -0.992% (inactive) | -15.5% |  | 
41 | CC1CCc2sc(C(=O)NNC(=S)NCC3CCCO3)cc2C1 (configuration not stated) | 7.7% (inactive) | 20% |  | 
42 | COc1ccc(/C=C2\Cc3ccccc3C2=O)cc1OC | 0.0747% (inactive) | -17.4% |  | 

Row | SMILES | lipid storage change, negative = inhibition | cell number change | outcome | Potency
43 | Cc1ccccc1CNC(=O)CCC(=O)N1CCOc2ccc(Cl)cc21 | 6.67% (inactive) | 5.19% |  | 
44 | CCCn1c(N)c(N(CCOC)C(=O)/C=C/c2ccc(C(=O)OC)cc2)c(=O)[nH]c1=O | -7.54% (inactive) | -4.64% |  | 
45 | CN1CCN(C(=O)CCn2c(=O)c3cccn3c3cccnc32)CC1 | -18.5% (inactive) | 17.7% |  | 
46 | COCc1cc(CN2CCN(Cc3ccsc3)C(CCO)C2)ccc1OC (configuration not stated) | -2.77% (inactive) | 9.7% |  | 
47 | O=C(c1ccccc1)N1CCCc2ccccc21 | -0.33% (inactive) | 0.741% |  | 
48 | COc1ccc(N2CCN(C(=O)c3ccc4ccccc4n3)CC2)cc1 | 9.19% (inactive) | -2.64% |  | 
49 | CCCC1(c2ccccc2)NC(=O)N(CC(=O)c2[nH]c(C)c(C(=O)OCC)c2C)C1=O (configuration not stated) |  | -26.5% |  | 8.2 µM (active)
50 | CSc1nnc(-c2ccccc2)n1C | -1.83% (inactive) | -0.435% |  | 
51 | COc1ccc(CNC(=O)c2cc(C3CC3)nc3c2cnn3C(C)C)cc1OC |  | 1.25% |  | 11.6 µM (active)
52 | O=C(Nc1ccc(CN2CCOCC2)cc1)c1ccc(-c2cccc([N+](=O)[O-])c2)o1 |  | -29.5% |  | 8.2 µM (active)
53 | O=C(N/C(=C\c1ccccc1)C(=O)N1CCCCC1)c1ccc(Br)o1 |  | 0.343% | inactive [at 0.369 µM] | 
54 | Cc1ccc(OCC(O)CN2CCN(CCO)CC2)c(C)c1 (configuration not stated) | -4.99% (inactive) | 3.63% |  | 
55 | C=CCOc1cccc(C(=O)N2CCCC(CNS(=O)(=O)c3cccs3)C2)c1 (configuration not stated) | 10.9% (inactive) | 11.7% |  | 
56 | O=[N+]([O-])c1cccnc1NCCNc1ncc(C(F)(F)F)cc1Cl | -22.1% (inactive) | -29.3% |  | 
57 | CCc1ccc(NC(=O)c2ccc(NC(=O)C3CCCO3)cc2)cc1 (configuration not stated) |  | 8.55% | inactive | 
58 | CCOC(=O)C1(CC2CC2)CCN(C(=O)c2ocnc2C)CC1 | -7.18% (inactive) | -6.88% |  | 
59 | C=CCC(NCc1ccco1)c1ccc(OC)cc1 (configuration not stated) |  | -21.6% | inactive | 
60 | CCCn1c(=O)c2sccc2n2c(CCCC(=O)NCC3CCCO3)nnc12 (configuration not stated) |  | -21.7% |  | 20.6 µM (active)
61 | Cc1ccc(C)c(NC(=S)NCC(c2ccccc2)N(C)C)c1 (configuration not stated) |  |  | inactive | 
